The full ranking holds about 1,500 compounds; the median of “activity” is about 2, and the lowest 2% start at about -18. Shown is part of a subset that was picked to be rich in the lowest values. Active and inactive are the calls of the source.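 Rule for the calls: active = inhibition of at least 40% at 10 µM; inconclusive = no clear call, values can overlap the other calls; inactive = the rest.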

In the experiment the target is Sulfhydryl oxidase 1 (Homo sapiens) (UniProt O00391). Nature of the experiment: human QSOX1 sulfhydryl oxidase inhibition – biochemical, ROS-Glo luminescence, single concentration, confirmation (AID 1347421).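 Note: 0% = DMSO wells with enzyme and 100% = wells lacking QSOX1 enzyme.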 To be noted: recombinant hQSOX1, RNase A substrate, ROS-Glo H2O2 luminescence; at 10 µM.
Sulfhydryl oxidase 1 (Homo sapiens), sequence (O00391 whole entry, looked up): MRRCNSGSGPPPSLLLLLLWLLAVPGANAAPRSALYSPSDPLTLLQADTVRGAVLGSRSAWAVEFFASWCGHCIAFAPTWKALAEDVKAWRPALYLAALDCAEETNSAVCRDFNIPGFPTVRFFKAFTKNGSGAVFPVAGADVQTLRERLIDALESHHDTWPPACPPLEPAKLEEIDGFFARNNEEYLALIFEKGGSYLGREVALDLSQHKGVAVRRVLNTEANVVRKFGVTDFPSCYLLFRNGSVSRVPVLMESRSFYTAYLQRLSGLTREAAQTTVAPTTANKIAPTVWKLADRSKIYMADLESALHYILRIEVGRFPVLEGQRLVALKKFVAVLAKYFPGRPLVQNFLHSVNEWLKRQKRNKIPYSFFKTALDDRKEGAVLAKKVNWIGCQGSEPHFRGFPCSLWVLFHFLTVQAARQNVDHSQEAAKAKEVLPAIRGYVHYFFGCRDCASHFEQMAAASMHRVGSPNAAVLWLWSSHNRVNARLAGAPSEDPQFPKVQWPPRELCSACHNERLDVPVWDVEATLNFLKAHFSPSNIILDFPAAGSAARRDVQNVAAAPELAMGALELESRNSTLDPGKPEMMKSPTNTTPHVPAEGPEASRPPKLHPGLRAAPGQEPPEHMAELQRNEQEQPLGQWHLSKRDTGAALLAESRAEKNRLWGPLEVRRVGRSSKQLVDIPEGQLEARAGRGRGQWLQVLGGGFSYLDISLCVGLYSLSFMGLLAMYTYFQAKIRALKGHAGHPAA
With `COC1=C(OC)C=CC(c2nnn(C3CCNCC3)n2)=[C+]1`, the activity was -20.6% (inactive).
Then `CC(C)(C)C1(c2ccccc2)NC(=O)N(CC(=O)N2CCCCC2)C1=O` (stereo unspecified), with -23.9% (inactive); and `O=C(/C=C/c1cccnc1)N1CCCC(N2CCN(c3ccc(F)cc3)CC2)C1` (stereo unspecified), with 1%.
`CS(=O)(=O)c1ncc(CO)n1Cc1ccccc1`: the activity is -4.5% (inactive).
Under `COc1ccc(CNCCCN2CCOCC2)cc1OCC(O)CN1CCCC1` (stereo unspecified) stands 4.6%.
For the molecule `O=C(CCc1ccncc1)N1CCOC(Cc2ccccc2Cl)C1` (stereo unspecified), the activity was determined as 3.1%.
Under `CC(C)C(=O)N1CCN(c2ccc(NC(=O)c3ccccn3)cc2)CC1` stands 7.7%.
Under `NC(=O)C1(N2CCCCC2)CCN(C(=O)C2CCC(=O)N(C3CCCC3)C2)CC1` (stereo unspecified) stands 5.6%.
Then `CS(=O)(=O)N(CC(=O)N1CCCC1)Cc1ccc(F)cc1`, with -19.7% (inactive); and `CN1CCN(C(=O)CCC2CCCN(C(=O)Cc3ccc4c(c3)OCO4)C2)CC1` (stereo unspecified), with 0.8%; and `c1ccc(-c2noc(CN3CCN(Cc4ccc5c(c4)OCO5)CC3)n2)cc1`, with 7.5%.
Turning to `O=C(c1cc2ccccc2oc1=O)N1CCOC(CC2CCCCC2)C1` (stereo unspecified), the activity was 0.4%.
Consider `COC(=O)c1ccc(-c2noc(CN(C)CC3Cc4ccccc4O3)n2)cc1` (stereo unspecified), for which the activity was 5.4%.
Consider `CCn1c(C2CCCO2)nc2ccccc21` (stereo unspecified), for which the activity was -18.1% (inactive).
In the case of `O=C(NCC(O)CO)c1ccc(OC2CCN(CCc3ccccc3)CC2)cc1` (stereo unspecified), the activity is -0.6% (inactive).
Then `COc1cccc(C(=O)C2CCCN(Cc3ccc4cccc(F)c4n3)C2)c1` (stereo unspecified), with -23.5% (inactive).
Then `C=CCNC(=O)CCc1ccc(S(=O)(=O)NC)cc1`, with -11.4% (inactive); and `COC(=O)CCCNC(=O)C1CCC(=O)N(Cc2ccccc2OC)C1` (stereo unspecified), with 1.6%.
On to `NC(=O)C1CCCN(C(=O)Nc2ccc(F)cc2)C1` (stereo unspecified), for which the activity was -0.4% (inactive).
In the case of `CN1CCCCCC1C(=O)NCc1cccnc1N1CCN(c2ccccn2)CC1` (stereo unspecified), the activity is -5.2% (inactive).
Then `O=C1CCC(C(=O)N2CCC(Oc3cccc(F)c3)CC2)CN1CCc1ccccn1` (stereo unspecified), with 0.7%.
Under `Cc1ccc(S(=O)(=O)c2ncsc2Cl)cc1` stands 0.6%; under `CCOC(=O)N1CCC(N2CCOC(CC3CCCCC3)C2)CC1` (stereo unspecified), 6.1%; under `O=C1N(CC2CC2)CCCC12CCN(Cc1cccc(-n3cccn3)c1)C2` (stereo unspecified), -0.7% (inactive).
Under `COc1ccc(C2CC(=O)c3cn[nH]c3C2)cc1` (stereo unspecified) stands -17.7% (inactive).
Take `FC(F)(F)c1cc(-c2ccco2)nc(N2CCCCC2)n1`: the activity was -20.8% (inactive).

Values taken from PubChem BioAssay AID1347421 (Sanford-Burnham Center for Chemical Genomics, 2020).
